Compound activity: PubChem BioAssay, National Center for Advancing Translational Sciences (NCATS)
A selection: hits, their analogues and other compounds. The true share with any hit is near 2.4%.
Luciferase inh – firefly luciferase inhibition; purified firefly luciferase, luminescence, 8 min; Potency, µM (titrated, usually from 57.1 µM), for inactives: at the highest dose activity change, negative = inhibition, hits mostly inhibitors; 72,000 tested, 2.2% active; also: % is scaled to controls: 0 for no effect and ±100 for the full control effect; nearly all actives have a fitted effect of over 40% in size
Target sequence (P08659 whole entry, looked up): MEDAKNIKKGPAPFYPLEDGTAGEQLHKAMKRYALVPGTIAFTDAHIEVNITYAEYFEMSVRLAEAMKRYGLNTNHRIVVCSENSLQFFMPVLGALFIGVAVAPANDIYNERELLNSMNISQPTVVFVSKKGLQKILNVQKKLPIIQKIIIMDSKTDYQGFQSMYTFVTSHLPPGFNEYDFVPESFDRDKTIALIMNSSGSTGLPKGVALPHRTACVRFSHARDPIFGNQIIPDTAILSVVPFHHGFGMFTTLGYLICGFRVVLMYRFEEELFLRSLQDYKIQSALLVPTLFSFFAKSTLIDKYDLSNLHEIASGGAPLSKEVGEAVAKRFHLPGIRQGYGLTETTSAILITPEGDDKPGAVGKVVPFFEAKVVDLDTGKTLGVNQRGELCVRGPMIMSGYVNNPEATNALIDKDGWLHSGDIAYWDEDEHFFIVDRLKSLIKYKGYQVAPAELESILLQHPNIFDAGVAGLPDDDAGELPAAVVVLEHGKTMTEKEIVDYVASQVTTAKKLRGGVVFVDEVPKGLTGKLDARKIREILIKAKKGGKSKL
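Titration-based qHTS; buffer 50 mM imidazole pH 7.2, 50 mM KCl, 7 mM MgCl2, 10 uM ATP, 0.01% Tween 20, 0.05% BSA; luciferase/luciferin detector mix added after compound; 8 min, ambient; luminescence.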
Peg3 imprint – genomic imprint erasure induction. mouse ES Peg3-LacZ reporter, beta-gal luminescence, 40 h. Potency, µM (series often up to 60.7 µM), inactives show at the highest dose activity change, positive = activation, actives largely listed as activators. 110,000 tested, 0.02% active
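Imprint erasure is scored as LacZ activity from the silenced maternal Peg3 allele in feeder-free female ES cells cultured 40 h with LIF. Luminescence is normalized to in-plate negative controls and fitted to the Hill equation.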
IkB signaling – inhibitors of IkB signaling in ABC-DLBCL cells; ABC-DLBCL IkBa-CBG/CBR dual luciferase ratio, 4 h; response scale: scaled: untreated 0%, proteasome inhibitor 100%; Potency, µM (top dose mostly 57.1 µM), without a hit: at the top dose IkBa stabilization activation; 110,000 tested, 0.04% active; AID 445; active = well fitted curve in the direction sought with a large enough effect in the signal ratio, not every such curve was filed as active; inconclusive = small, poorly fitted or top-dose-only effect, or a change in a side signal; the % refers to the signal ratio;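 also: the direction sought is a rising ratio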
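Luminescence ratio of IκBα-fused green versus native red beetle luciferase in OCI-Ly3 cells, 4 h post-doxycycline with compound; red signal alone, scaled from basal (0%) to zero light (-100%), flagged nonspecific or cytotoxic effects.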
p53ts 32C tox – cytotoxicity in p53ts cells at permissive temperature; H1299-p53A138V at 32C, ATP luminescence viability, 24 h; Potency, µM (series often up to 46.1 µM), without a hit: top-dose activity change, negative = cytotoxicity, usual class: cytotoxic; 130,000 tested, 0.93% active; AID 924;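 also: 0% = DMSO and -100% = full killing by reference compound; nearly all actives have a fitted effect of over 55% in size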
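ATP-content luminescence (ATPlite) read-out after 24 h compound exposure at 32C in H1299-p53A138V cells (600/well). Tested up to 46 uM. Normalized to DMSO (0%) and 100 uM tamoxifen (100% killing); Hill-fit AC50.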
p53ts 39C kill – kills p53ts cells at the nonpermissive temperature. H1299-p53A138V viability at 39C, ATP luminescence, 24 h. Potency, µM (series often up to 46.1 µM), inactives show at the top dose activity change, negative = cell killing, most hits filed as cytotoxic. 130,000 tested, 1.5% active; also: % is scaled to controls: 0 for no effect and ±100 for the full control effect; nearly all actives have a fitted effect of over 55% in size
Active calls of the source: *; ? = inconclusive; . = no result given; [ ] = dose if it differs, or a comment. Unless noted, calls follow the shape of the dose curve; as a rule, active = well fitted curve in the direction sought with a large enough effect; inconclusive = small, poorly fitted or top-dose-only effect, or another doubt; inactive = no such curve, though single readings can be large; an effect the other way counts as inactive or inconclusive. Potency is read from the fitted curve at half-maximal effect.

SMILES	Luciferase inh	Peg3 imprint	IkB signaling	p53ts 32C tox	p53ts 39C kill
Oc1ccc(NCc2ccc(OCc3ccccc3)cc2)cc1	.	-53.7%[10.9 µM]	?	?	20µM*
Oc1[nH]c2ccccc2c1C=Nc1ccc2c(c1)OCO2	.	.	.	-19.7%	?
Cc1ccc2nc(-c3ccc4c(c3)OCCO4)cc(C(=O)O)c2c1	12.6µM*	-27.9%	?	15.8µM*	10µM*
Cc1onc(-c2ccccc2)c1C(=O)Nc1nc2c(s1)CCCC2	0.3%	-12.4%	0.5%	3.3%	22.0%
CCOC(=O)c1c(C)oc2nc(C)nc(NCCCN3CCN(c4cccc(C)c4)C(C)C3)c12 (stereo not given)	.	11.4%[10.9 µM]	0.6%	-4.8%	-11.7%
CCOc1ccc(OCC)c(NS(=O)(=O)c2ccc3c(c2)CCCN3C(C)=O)c1	.	-7.6%[10.9 µM]	-0.7%	-3.3%	-29.7%
Cc1nn(-c2nc3ccccc3s2)c(N)c1-c1ccccc1	3.98µM*	-36.0%	?	?	?
Cc1nn(CC(=O)NCc2ccc(N(C)C)cc2)c(=O)c2c(C)n(-c3ccc(Cl)cc3)nc12	.	7.6%[10.9 µM]	?	-1.2%	-8.2%
CCOc1cc(-c2nc(-c3ccccc3OC)no2)cc(OCC)c1OCC	0.5%	-10.3%	0.9%	-0.2%	1.6%
O=C(Nc1ccccn1)c1cc2ccccc2o1	.	.	.	4.47µM*	5.01µM*
COc1cccc(O)c1O	.	-58.8%	.	5.01µM*	6.31µM*
CC(CNC(=O)c1ccc(Cn2c(SCc3ccccc3)nc3cccnc32)cc1)c1ccccc1 (stereo not given)	.	.	.	-28.1%	.
COc1cc(-c2oc3cc(O)ccc3c(=O)c2O)ccc1O	.	-44.6%	.	42.8%	21.0%
CCC1CCCCN1CCCNC(=O)c1ccc2c(c1)N(Cc1ccccc1F)C(=O)c1ccccc1S2(=O)=O (stereo not given)	.	-22.3%[10.9 µM]	-0.2%	2.9%	?
O=C(Nc1ccc(CN2CCOCC2)cc1)c1cccs1	25.1µM*	-64.6%	2.2%	?	?
COC(=O)c1ccc(-c2nc(-c3ccc(Br)o3)no2)cc1	-6.9%	-14.9%	1.5%	-8.0%	-1.5%
COc1ccc(NC(=O)c2ccco2)cc1NC(=O)COc1cc(C)ccc1C(C)C	.	-11.2%[10.9 µM]	-2.2%	-29.9%	?
COc1ccc(NC(=O)c2ccco2)cc1NC(=O)COc1ccc(Cl)c(C)c1	.	-5.5%[10.9 µM]	-0.6%	?	10µM*
Cc1ccc(NC(=O)c2cnn3c(C(F)F)cc(-c4ccccc4)nc23)cc1F	.	-5.3%[10.9 µM]	0.0%	-4.3%	7.9%
O=C(Nc1ccc(CN2CCOCC2)cc1)c1cc2ccccc2o1	12.6µM*	-2.8%	?	10µM*	10µM*
O=c1c(-c2cccs2)nc2cnc(N3CCNCC3)nc2n1-c1ccccc1	1.2%[11.4 µM]	.	0.2%[11.4 µM]	-22.2%	-17.5%
CCOc1ccc(NC(=O)c2cnsn2)cc1	15.8µM*	-59.9%	13.1%	?	?
c1c2c(cc3sc(N4CCOCC4)nc13)OCCO2	1.58µM*	-86.2%	?	3.16µM*	5.01µM*
CCOc1ccc(NC(=O)Nc2cccc(C)n2)cc1	.	3.8%[10.9 µM]	-4.0%	-22.0%	?
COc1ccccc1-c1nc(-c2cccc(C)c2)no1	12.6µM*	-76.5%	?	?	?
SMILES	Luciferase inh	Peg3 imprint	IkB signaling	p53ts 32C tox	p53ts 39C kill
CC1=CC(=C2C(=O)c3ccccc3C2=O)C=C(C)N1C	15.8µM*	-51.7%	3.1%	-29.9%	?
O=C(Nc1cccc(-c2nnc(-c3ccccc3)o2)c1)c1ccc(Br)o1	-0.5%	-22.6%	?	?	25.1µM*
OCCNc1nc(Nc2ccccc2)nc2ccccc12	.	.	.	-9.3%	2.0%
COc1ccc2nc(C)cc(Nc3ccc(Cl)c(Cl)c3)c2c1	.	-13.2%[10.9 µM]	?	?	12.6µM*
CN(C)S(=O)(=O)c1ccc(C(=O)Nc2ccc(OCC(=O)N3CCOCC3)cc2)cc1	15.8µM*	-2.0%	-2.7%	?	?
COc1ccc(NC(=O)NC(C)c2c(-n3cccc3)sc3c2CCN(C)C3)c(OC)c1 (stereo not given)	.	.	.	8.4%	.
COC(=O)c1ccc(C)cc1	.	-2.2%	2.5%	.	.
Cc1ccc(N2CC(NC(=O)Cc3ccc(F)cc3)CC2=O)cc1C (stereo not given)	.	5.7%[10.9 µM]	0.4%	-17.5%	-9.6%
CCN(CC)c1ccc(NS(=O)(=O)c2ccc3c(c2)CCCN3C(C)=O)c(C)c1	.	22.8%[10.9 µM]	?	12.7%	-17.6%
COc1ccc(C(=O)Nc2ccc(C)cn2)c(OC)c1	0.251µM*	-88.5%	?	0.501µM*	0.631µM*
Nc1ccc(O)c(-c2nc3ccccc3s2)c1	?	-85.9%	?	-11.1%	-24.0%
Cc1ccn2cc(C(=O)Nc3ccc4c(c3)OCCO4)nc2c1	6.31µM*	-32.2%	?	12.6µM*	12.6µM*
Cc1nc2ccccn2c1-c1nnco1	-2.8%	-4.6%	-0.2%	4.7%	1.5%
Cc1ccc(CNC(=O)c2cc3c(=O)n(Cc4cccnc4)ccc3nc2C)cc1	.	-7.7%[10.9 µM]	0.2%	-6.6%	-15.0%
CC(C)Cn1cc(NC(=O)NCc2cccc(Cl)c2)c2ccccc2c1=O	.	-2.5%[10.9 µM]	?	-12.7%	-17.6%
CCCS(=O)(=O)Nc1cc(-c2cn3cccc(C)c3n2)ccc1C	.	-8.6%[10.9 µM]	-0.5%	?	?
O=C(COc1ccc2c(c1)OCO2)NC12CC3CC(CC(C3)C1)C2	-2.2%	-13.7%	1.3%	-0.4%	-17.8%
Cc1cc2n(n1)C(c1ccccc1)Nc1ccccc1-2 (stereo not given)	4.5%	-7.6%	-1.8%	1.2%	-6.6%
CCCCCn1c(NCc2ccc(OC)cc2)nc2ccccc21	.	-19.6%[10.9 µM]	?	?	15.8µM*
O=C(Nc1ccc(CN2CCCCC2)cc1)c1ccc2c(c1)OCO2	-20.4%	-28.3%	2.5%	-7.0%	-15.5%
CCCc1oc2ccc(NS(=O)(=O)c3ccc(OCC)cc3)cc2c1C(=O)OCC	.	-17.2%[10.9 µM]	?	?	20µM*
O=C(Nc1ccc2c(c1)OCCO2)c1ccc(Br)o1	5.01µM*	.	.	.	.
COc1cccc(Cn2c(=O)c(-c3cc(F)cc(F)c3)nc3cnc(N4CCNCC4)nc32)c1	1.2%[11.4 µM]	-40.8%	0.4%[11.4 µM]	?	15.8µM*
